# Compound activity (PubChem BioAssay)
# Hits are enriched below; roughly 4.6% of the tested compounds scored in any of these assays.
# hcDAF12 agonist – H. contortus DAF-12 nuclear receptor activators, primary screen, cell-based, luminescence, HEK293, lit1-tk-luc reporter; HEK293 hcDAF-12 lit1-tk-luc reporter; 0% DMSO, 100% Δ7-dafachronic acid; activation, % at 6.8 µM; hit rate 1.4% among 370,000;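 active = activation above the mean of all tested compounds plus 3 SD, cut at about 5.5% in these data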;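 also: 100% = response to 3 µM Δ7-dafachronic acid high control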
# DAX1 inh-1 – DAX1 (NR0B1) inhibitors, primary screen, cell-based, HEK293, Gal4-DAX1, luciferase luminescence; Nuclear receptor subfamily 0 group B member 1 (Homo sapiens), P51843; HEK293 Gal4-DAX1 luciferase reporter; inhibition, % at 6.75 µM; hit rate 0.99% among 340,000;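 active = inhibition above the mean over all tested compounds plus 3 SD, cut at about 4.2% in these data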;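 also: 0% = DAX1-transfected cells with DMSO and 100% = empty-vector control cells with DMSO; inhibition shows as a rise in luminescence from relieved DAX1 repression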
# ssDAF-12 act – S. stercoralis DAF-12 nuclear receptor activators, primary screen, cell-based, luminescence, HEK293, GRIP1 co-expression, lit1-tk-luc | Nuclear hormone receptor DAF-12 (Strongyloides stercoralis) | HEK293 ssDAF-12/GRIP1 lit1-tk-luc reporter; % of 3 µM dafachronic acid response | activation, % at 6.8 µM | hit rate 1% among 370,000 | AID 652126, 2013;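 active = activation above the mean over all tested compounds plus 3 SD, cut at about 0.9% in these data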;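 also: 0% = DMSO-only wells and 100% = 3 µM delta7-dafachronic acid wells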
# Wee1 stabilizer – Wee1 degradation inhibitors, primary screen, cell-based, HeLa, Wee1K328M-luciferase, luminescence; reporter increase, % at 5 µM; Wee1-like protein kinase (Homo sapiens), P30291; HeLa Luc-Wee1K328M stability; 100% = proteasome inhibitor MG132 effect; AID 1321, 2008; hit rate 1.2% among 220,000;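 active = activation above the mean of all tested compounds plus 3 SD, set per screening run, cut at about 8.8% in these data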;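 also: cells exposed to compound for 20 h before luminescence read; 0% = DMSO alone and 100% = MG132 at 30 µM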
# Target sequence (P30291 whole entry K328M): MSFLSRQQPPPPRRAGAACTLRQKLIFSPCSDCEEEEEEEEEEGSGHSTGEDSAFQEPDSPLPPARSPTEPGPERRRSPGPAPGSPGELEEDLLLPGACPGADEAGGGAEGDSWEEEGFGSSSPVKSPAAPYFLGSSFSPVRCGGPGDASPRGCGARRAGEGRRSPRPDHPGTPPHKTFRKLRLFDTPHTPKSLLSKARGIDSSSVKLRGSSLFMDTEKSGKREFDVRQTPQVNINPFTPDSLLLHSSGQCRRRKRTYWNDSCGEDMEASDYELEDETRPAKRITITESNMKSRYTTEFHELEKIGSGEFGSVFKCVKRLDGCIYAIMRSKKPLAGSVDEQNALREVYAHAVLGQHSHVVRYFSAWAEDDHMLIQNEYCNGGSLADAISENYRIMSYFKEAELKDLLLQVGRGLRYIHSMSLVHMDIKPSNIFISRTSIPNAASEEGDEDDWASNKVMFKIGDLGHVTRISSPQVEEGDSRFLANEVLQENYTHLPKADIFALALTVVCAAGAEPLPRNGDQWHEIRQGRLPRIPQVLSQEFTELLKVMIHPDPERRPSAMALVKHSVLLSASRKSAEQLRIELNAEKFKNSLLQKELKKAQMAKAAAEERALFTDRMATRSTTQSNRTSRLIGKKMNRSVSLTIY
# DAX1 inh-2 – DAX1 (NR0B1) inhibitors on StAR promoter, primary screen, cell-based, luminescence, SF-1 (NR5A1), full-length DAX-1; HEK293T StAR-luciferase reporter, SF-1/DAX-1 repression relief; inhibition, % at 6.8 µM; hit rate 1.1% among 370,000; AID 652010, 2013;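 active = inhibition above the mean over all tested compounds plus 3 SD, cut at about 3.6% in these data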;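 also: 0% = DAX-1 cells with DMSO and 100% = cells lacking DAX-1 with DMSO; higher inhibition means more luminescence from relief of DAX-1 repression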
# hgDAF-12 ag – H. glycines DAF-12 receptor agonists, primary screen, cell-based, luminescence, HEK293, GAL4 fusion, UAS-luciferase. Nuclear hormone receptor DAF-12 (Heterodera glycines), GAL4 fusion. HEK293 GAL4-hgDAF12 UAS-luciferase reporter, agonist luminescence; normalized to butyrate control. activation, % at 6.8 µM. hit rate 1.8% among 370,000;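 active = activation above a cutoff set at the mean of all screened compounds plus 3 SD, cut at about 10% in these data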;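 also: 0% = DMSO wells and 100% = sodium butyrate wells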
# * hit, by the source's call; · = no result given.
SMILES,hcDAF12 agonist,DAX1 inh-1,ssDAF-12 act,Wee1 stabilizer,DAX1 inh-2,hgDAF-12 ag
O=C(CSc1nnc(-c2cccc(S(=O)(=O)N3CCCC3)c2)n1-c1ccccc1)Nc1ccc(C(=O)O)cc1,-1,0,0,0,-1,0
Cc1nc(N)[nH]c(=O)c1CCCNc1ccc(CCC2(CCl)OCCO2)cc1,2,1,-1,·,0,13*
CN(C)S(=O)(=O)c1ccc(C(=O)Nc2ccccn2)cc1,0,1,-1,0,2,11*
O=C(CCn1c(=S)oc2ccccc21)NCCC1=CCCCC1,-1,0,-1,11*,0,-1
CCn1c(SCC(=O)Nc2ccc(C)cc2)nc(O)cc1=O,1,4.5*,-1,0,0,-1
O=C(Nc1nnc([C@H]2C[C@H](O)[C@@H](CO)O2)s1)c1ccc(Oc2ccccc2)cc1,0,·,-1,·,-1,6
COc1cccc(NC(=S)Nc2cc(C)cc(C)n2)c1,5,5.3*,1.7*,1,1,6
COc1ccc(C=O)cc1COc1ccc(F)cc1F,-2,1,-1,-1,0,0
O=S(=O)(NCc1ccccc1)NCc1cccc(C(F)(F)F)c1,-3,4.7*,-1,3,0,-2
COC(=O)[C@]12CCCCC=C1N(Cc1ccccc1)C(=O)[C@H](CC(=O)N1CCSCC1)C2,-3,·,0,·,-1,1
COc1ccc(NC(=S)N2CCN(Cc3ccco3)CC2)c(OC)c1,2,1,-2,-1,0,3
CCn1c(/C=C/c2cc[n+](C)cc2)nc2ccccc21,2,4.2*,-1,·,0,2
CCOC(=O)N1CCN(C(=O)C2CCN(C(=O)c3ccc(C(C)(C)C)cc3)CC2)CC1,1,4.4*,0,·,0,-2
C/C(=N\Nc1nc(-c2ccc(C)cc2C)cs1)c1cc2ccccc2oc1=O,0,1,0,-1,0,0
COc1ccc(C(=O)O/N=C(\C)c2nccs2)cc1,0,-1,-1,5,0,3
O=C(NC1CCCCC1)C(c1ccccc1)n1c(=O)c(-c2ccco2)nc2ccccc21 (centres undefined),-1,·,-1,·,0,0
Cc1c(Cl)cccc1NC(=O)c1cc(C2CC2)on1,0,1,0,-1,1,9
CSc1ccccc1NC(=O)CN(C)C(C)C(=O)NCc1ccc2c(c1)OCO2 (centres undefined),-1,0,-2,·,0,4
CCc1ccc(C(=O)Nc2nc3ccccc3[nH]2)cc1,-4,-5,-1,·,-1,-12
CN1CCN(C(=O)c2cccc(NS(=O)(=O)c3ccc(Br)cc3)c2)CC1,-1,0,-1,·,1,1
Cc1ccc(S(=O)(=O)NC(=O)c2cc(C)n(CCCN3CCOCC3)c2C)cc1,2,0,-1,1,0,0
CC(C)COc1ccc(C(=O)NC(CC(C)C)C(=O)O)cc1 (centres undefined),-1,0,-1,-1,-1,0
CN(C)/C=N/c1ncn(-c2ncc(C(F)(F)F)cc2Cl)n1,4,4.4*,-1,-3,1,8
COc1ccc(C(=O)NCC(=O)c2ccccc2)cc1,1,1,0,·,2,12*
CN(C)c1ccc(S(=O)(=O)N2CCCCC2)cc1NC(=O)C1=NN(c2ccccc2)C(=O)CC1,-2,0,-1,·,0,1
SMILES,hcDAF12 agonist,DAX1 inh-1,ssDAF-12 act,Wee1 stabilizer,DAX1 inh-2,hgDAF-12 ag
CCOC(=O)C1(C)CCCN1C(=O)c1snnc1C (centres undefined),0,·,-1,·,0,2
O=C(COc1ccc([N+](=O)[O-])cc1)NCc1cccnc1,-2,0,-1,9.2*,0,0
CCOc1ccc(NC(=O)CSc2ncn[nH]2)c([N+](=O)[O-])c1,-1,0,-2,0,0,0
O=C(NCCC(F)(F)F)C1Cc2c(-c3ccc(Cl)cc3)ccnc2O1 (centres undefined),-2,·,-2,·,1,0
CN(C)S(=O)(=O)c1ccc(N2CCCC2)c(C(=O)NNC(=O)COc2cccc(F)c2)c1,0,0,-2,·,-1,-1
O=C(Nc1ccccc1Cl)c1ccccc1Cl,0,-1,-1,-2,-1,1
N#C/C(=C/c1ccc(N2CCOCC2)o1)C(=O)Nc1ccccc1,5.9*,1,0,8,3,11*
CCCc1cc(=O)oc2cc(C)cc(OCC(=O)NCc3ccncc3)c12,0,1,-1,·,-1,2
CC(C)(C)NC(=O)C(c1ccc(C#N)cc1)n1c(=O)c(-c2ccco2)nc2ccccc21 (centres undefined),1,·,1,·,1,1
CC(C)(C)NC(=O)C(c1ccc(-c2ccccc2)cc1)n1c(=O)c(-c2ccco2)nc2ccccc21 (centres undefined),3,·,0,·,1,4
NC(=O)CSc1nnc(Cn2cnc3ccccc32)o1,-1,4.2*,-1,0,0,-2
CC(=O)c1ccc(NC(=O)CN2c3cccc4cccc(c34)S2(=O)=O)cc1,2,6.0*,-1,·,-3,4
C[C@@H]1CN([C@@H](C)CO)C(=O)CCCn2cc(nn2)CO[C@H]1CN(C)S(=O)(=O)c1ccc2c(c1)OCCCO2,-2,0,-1,·,1,0
CN(C)/C=N/c1ncc(C(=O)c2ccc(-c3ccccc3)cc2)s1,0,0,-2,-3,0,12*
Fc1ccccc1CSc1nc2ncccc2[nH]1,2,-1,-1,10*,0,3
